Bioassay records as filed in PubChem BioAssay.
Rows were chosen to be rich in hits. Some 8% of all compounds tested hit in one or more screens of this group.
Lassa entry – blocks Lassa virus binding or cell entry | Potency, µM (top dose mostly 49.2 µM), inactives show at the top dose activity change, negative = inhibition, usual class: inhibitors | Lassa virus pseudotyped entry inhibition, cell-based qHTS | AID 720533 | hit rate 4.1% among 18,000
MARV entry inh – Marburg virus entry inhibition. Marburg virus pseudotype entry/binding inhibition, cell-based. Potency, µM (top dose mostly 49.2 µM), without a hit: top-dose activity change, negative = inhibition, actives largely listed as inhibitors. hit rate 6.5% among 18,000
Starred values were filed as active, the others as inactive; ! = not active in a repeat; [ ] = another dose, or the depositor's remark. Calls come from the whole dose curve; tested in HEK293 cells. % is set by controls: 0 for no effect and ±100 for the full control effect; potency is the fitted concentration of half-maximal effect.

Screening COc1cc(=O)n2c(c1C(=O)NCc1nonc1C)CCN(Cc1c[nH]c3ccccc13)CC2 returned Lassa entry inconclusive and MARV entry inh 1%.
Screening CCOC(=O)C1=CC2(CC)CCCN3CCc4c(n1c1ccccc41)C32 (stereo unspecified) returned Lassa entry inconclusive and MARV entry inh -15%.
For COc1cccc(CN2CCc3nnc(CCc4ccccc4)n3CC2)c1OC the results were Lassa entry -12% and MARV entry inh -19%.
`Oc1ccc([C@H]2CNCc3c2ccc(O)c3O)cc1O` gave Lassa entry -21% and MARV entry inh 6.3µM*.
Screening COc1cccc(-n2ncc3c(NN=Cc4ccncc4)ncnc32)c1 returned Lassa entry 50% and MARV entry inh -20%.
`C[C@@H](CN(C)C)CN1c2ccccc2Sc2ccccc21` gave Lassa entry inconclusive and MARV entry inh 11µM*.
For C[C@@H]1O[C@H](O[C@@H]2[C@H](C)O[C@H](O[C@@H]3[C@H](C)O[C@H](O[C@H]4CC[C@]5(C)[C@@H](CC[C@@H]6[C@H]5C[C@@H](O)[C@]5(C)[C@@H](C7=CC(=O)OC7)CC[C@]65O)C4)C[C@@H]3O)C[C@@H]2O)C[C@H](O)[C@@H]1O the results were Lassa entry 0.13µM* and MARV entry inh 0.89µM*.
Cc1cc2c(nc1C)CCCCN2C[C@H](C)ON=C[C@@H](C)[C@H](OCc1ccccc1)C(C)C was read as Lassa entry -19%[8.59 µM] and MARV entry inh inconclusive.
Screening Oc1ccc2c3c1O[C@H]1c4c(c5ccccc5n4Cc4ccccc4)C[C@@]4(O)C(C2)N(CC2CC2)CC[C@]314 returned Lassa entry 14µM* and MARV entry inh 7.9µM*.
C=CCN(C)C1=NC(c2ccccc2)C(C(=O)OC)=C(C)N1CCOC (stereo unspecified) was read as Lassa entry -2%[8.59 µM] and MARV entry inh 4%[8.59 µM].
For COc1cccc([C@@H]2Oc3ccc(OC)cc3C[C@H]2OC(=O)Nc2cc(OC)c(OC)c(OC)c2)c1 the results were Lassa entry -7% and MARV entry inh -3%.
`C1CCC(C(C[C@@H]2CCCCN2)C2CCCCC2)CC1` gave Lassa entry -26%[17.8 µM] and MARV entry inh 7.9µM*.
For CC(=O)OC[C@H]1O[C@@H](ON=C(C)CCN2CCCCc3nc(C)c(C)cc32)[C@H](OC(C)=O)[C@@H](OC(C)=O)[C@H]1OC(C)=O the results were Lassa entry -10%[8.59 µM] and MARV entry inh 1%[8.59 µM].
COC(=O)c1ccccc1O was read as Lassa entry -6% and MARV entry inh -10%.
`COc1ccc2c(c1)CO[C@H]([C@H](O)CO)[C@H]2C=Cc1ccccc1` gave MARV entry inh -6%[8.59 µM].
`CC(C)C[C@@H](CC(=O)N[C@@H](CCC(=O)O)CC(=O)O)NC(=O)[C@@H]1CCCC[C@H]1NC(=O)C[C@@H](NC(=O)C[C@H](CO)NC(=O)[C@@H]1CNCC[C@H]1N)C(C)C` gave Lassa entry -4% and MARV entry inh -2%.
Screening C#CCN(C[C@H](NC(=O)OC(C)(C)C)C(C)C)S(=O)(=O)c1ccc(Br)cc1F returned Lassa entry 11% and MARV entry inh -2%.
`O=C1C(Cl)=C(NCCN2CCOCC2)C(=O)c2ncccc21` gave Lassa entry 11µM* and MARV entry inh 13µM*.
`Nc1nc2c(c(=O)[nH]1)N(C=O)C(CNc1ccc(C(=O)N[C@@H](CCC(=O)O)C(=O)O)cc1)CN2` (stereo partly specified) gave Lassa entry -6%[17.8 µM] and MARV entry inh 19%[17.8 µM].
O=Nc1ccc(O)c2ncccc12 was read as Lassa entry 2.5µM* and MARV entry inh 4µM*.
Screening C[C@@H]1CN(CCCn2c3ccccc3c3ccccc32)C[C@H](C)N1 returned Lassa entry 18µM* and MARV entry inh 7.9µM*.
`COc1cc2c(c(OC)c1OC)C1(c3ccccc3)CCCCCC1[C@@H]2NC(=O)C(F)(F)F` (stereo partly specified) gave MARV entry inh -15%[8.59 µM].
CC(C)CCCC(C)C1CCC2C3CC=C4CC(=O)CC[C@@]4(C)C3CC[C@@]12C (stereo partly specified) was read as Lassa entry 1% and MARV entry inh 2%.
`COc1cccc(-c2ccc(O)c(CNCc3cccc4ccccc34)c2)n1` gave Lassa entry -15% and MARV entry inh 8%.
For CCC(=O)CC the results were Lassa entry -7% and MARV entry inh -19%.
`OC(C#CCN1CCCC1)(c1ccccc1)c1ccccc1` gave Lassa entry -4% and MARV entry inh -10%.
Screening CC(C)Cc1nc2cc(NS(=O)(=O)N(C)C)cc(C(=O)N3CCOCC3)c2n1C returned Lassa entry 20% and MARV entry inh -6%.
For CC1(S(=O)(=O)O)CC(=O)c2ccccc2C1=O (stereo unspecified) the results were Lassa entry 25µM* and MARV entry inh 14µM*.
`CC(=O)[C@H]1CC[C@H]2[C@@H]3C=CC4=CC(=O)CC[C@@]4(C)[C@@H]3CC[C@]12C` gave Lassa entry 6%[17.8 µM] and MARV entry inh 37%[17.8 µM].
OC[C@@H](O)COc1cccc2ccccc12 was read as Lassa entry -4% and MARV entry inh -8%.
For COC(=O)C(O)C(O)(CCC(C)C)C(=O)OC1C(OC)=CC23CCCN2CCc2cc4c(cc2C13)OCO4 (stereo unspecified) the results were Lassa entry 0.13µM* and MARV entry inh 0.004µM*.
`Cc1cnc(C)c(-c2cc(F)cc3c2OC(CNC(=O)c2cc(Cl)ccc2F)C3)n1` (stereo unspecified) gave Lassa entry 7% and MARV entry inh -9%.
`COCC(=O)O[C@]1(CCN(C)CCCc2nc3ccccc3[nH]2)CCc2cc(F)ccc2[C@@H]1C(C)C` gave Lassa entry 20µM* and MARV entry inh 8.9µM*.
CCN1C(=S)NC(c2cccc(F)c2)C(C(=O)OC)=C1C (stereo unspecified) was read as Lassa entry 7%[8.59 µM] and MARV entry inh 20%[8.59 µM].
For COc1cc2nc(N3CCN(C(=O)OCc4ccccc4)[C@H](C(=O)NC(C)(C)C)C3)nc(N)c2cc1OC the results were Lassa entry 1% and MARV entry inh 11µM*.
`C/C1=C2N=C(/C=C3N=C(/C(C)=C4\[N-][C@@](C)([C@@H]5N=C1[C@](C)(CCC(=O)NCC(C)OP(=O)(O)O[C@H]1[C@@H](O)[C@@H](n6cnc7cc(C)c(C)cc76)O[C@@H]1CO)[C@H]5CC(N)=O)[C@@](C)(CC(N)=O)[C@@H]4CCC(N)=O)[C@@](C)(CC(N)=O)[C@@H]\3CCC(N)=O)C(C)(C)[C@@H]/2CCC(N)=O.CC(=O)O.[Co]` (stereo partly specified) gave Lassa entry 3.2µM* and MARV entry inh 2.8µM*.
Screening COc1cc(-c2cc(C)c3cccc(OC)c3n2)cc2c1OCCN(C(=O)CCn1ccc(C)n1)C2 returned Lassa entry 35µM* and MARV entry inh -1%.
Screening CN1C(=O)[C@]23CC4=CC=C[C@H](O)[C@H]4N2C(=O)[C@@]1(CO)SS3 returned Lassa entry 2.5µM* and MARV entry inh 1.4µM*.
Screening O=[N+]([O-])c1ccc(O)c2ncccc12 returned Lassa entry 11µM* and MARV entry inh 16µM*.
CCC(=O)C[C@@H](NC(=O)OC)c1ccc(F)cc1 was read as Lassa entry 2%[8.59 µM] and MARV entry inh 6%[8.59 µM].
